Where “and” joins values, the source holds several entries; their conditions need not be identical. Identical values can stand only once. The whole screen tested about 260,000 compounds, of which about 1,500 (0.58%) were called active. Another 5% or so got no clear call; they are omitted.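 The calls were made as follows: active = inhibition above a set limit at one or more doses, reproduced on every date tested; inconclusive = results disagree between test dates, or hit never tested in dose response; inactive = the rest.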 Not all results are given here. Measured potencies and affinities stand elsewhere.
molecular target: Virion infectivity factor (Human immunodeficiency virus type 1 group M subtype B (isolate BH10)) + Virion infectivity factor (Human immunodeficiency virus type 1 group M subtype B (isolate BRU/LAI)) + Virion infectivity factor (Human immunodeficiency virus type 1 group M subtype B (isolate PCV12)) + Virion infectivity factor (Human immunodeficiency virus type 1 group M subtype B (isolate HXB2)) + DNA dC->dU-editing enzyme APOBEC-3G (Homo sapiens) (UniProt P69720+P69721+P69722+P69723+Q9HC16); assay: inhibitors of Vif binding to APOBEC3G peptide, primary screen, biochemical, TR-FRET, GST-Vif 1-94, biotin-A3G peptide, dose response retest (AID 1117319); details: active compounds read high;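 also: Vif residues 1-94 fused to GST binding biotinylated APOBEC3G peptide 110-148; 0% = full assay without inhibitor and 100% = GST in place of GST-Vif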

inhibition, inactive:
COC(=O)[C@H](C)NC(=O)Nc1ccccc1C(F)(F)F 8.61%
CNC(=O)C12CCC(C)(c3nc4cc(C)c(C)cc4nc31)C2(C)C (configuration not stated) 2.01%
CCOC(=O)C1CCN(Cc2cnc(Oc3ccc(C(C)(C)C)cc3)s2)CC1 28.3%
CCOC(=O)C1CCN(Cc2cnc(Oc3ccc(N)cc3)s2)CC1 3.48%
Cc1cc(CNC(=O)CCc2nnc(CCCCc3ccccc3)o2)nn1C -5.35%
Cc1ccc(-c2cc(Cc3ccc(N(C)C)cc3)c(=O)[nH]n2)cc1 -0.03%
CN(C)c1ccc(C(=O)c2ccc(O)cc2O)cc1 -0.42%
O=C(Nc1ccc(Cl)cc1)C(c1ccccc1)N(CCO)CCO (configuration not stated) -1.42%
COC(=O)c1ccc(CSc2nnc(-c3ccccc3)n2C)o1 2.37%
O=C(O)c1ccc(C(=O)c2cc([N+](=O)[O-])cc([N+](=O)[O-])c2)cc1 -9.99%
O=C(O)c1ccc(S(=O)(=O)c2ccccc2C(=O)O)c([N+](=O)[O-])c1 -4.06%
Cc1cc(C(=O)Nc2ccccc2Cc2ccccc2)no1 -1.05%
Cc1sc(NC(=O)c2cccs2)c(C(=O)OC(C)C)c1C 2.47%
CCOC(=O)c1c(NC(=O)c2cccs2)sc(C)c1CC -1.19%
O=C(O)/C(=C/c1ccc(Cl)c([N+](=O)[O-])c1)c1ccc(S(=O)(=O)N2CCCCC2)s1 19.6%
COc1c(C)cc(C(=O)C2CCCN(C(=O)c3cc(C)nc(C)n3)C2)cc1C (configuration not stated) -12.6%
CCc1cccc(NC(=O)CN(C)S(=O)(=O)c2cccc3cccnc23)c1 5.83%
COc1c(O)cc2c(c1O)C(=O)CC(c1ccccc1)O2 (configuration not stated) 2.35%
COc1cc(O)c(CCO)c2c1C(=O)C[C@@H](C)O2 1.87%
O=C(NCc1cccnc1)c1ccc(CS(=O)(=O)Cc2ccc(Cl)cc2)o1 21.4%
Cc1noc(C)c1S(=O)(=O)N1CCC(C(=O)NC2CCN(Cc3ccccc3)CC2)CC1 28.3%
CCc1cccc(NC(=O)C2CCN(S(=O)(=O)c3c(C)noc3C)CC2)c1 -1.11%
CCCCn1c(SCC(=O)c2ccc(OCC)cc2)nc2cc(S(N)(=O)=O)ccc21 3.73%
CN1CC(=O)N(CC(=O)Nc2ccc(Cl)c(C(F)(F)F)c2)C1=O -5.66%
COc1ccc(NC(=O)CCCCCN2C(=O)CCC2=O)cc1Cl -2.09%
O[C@H]1C[C@H](c2ccccc2)N(CC2CCCCC2)C[C@@H]1n1cc(C2CC2)nn1 -3.24%
Cc1ccccc1N(C(=O)Cn1nnc2ccccc21)C(C(=O)NCc1ccco1)c1ccncc1 (configuration not stated) -7.73% and -2.99%
Cc1ccc(C)c(N(C(=O)Cn2nnc3ccccc32)C(C(=O)NCc2ccco2)c2ccncc2)c1 (configuration not stated) -2.7%
CC(C)Oc1ccc(N2CC(C(=O)Nc3ccccc3C(=O)NC3CC3)CC2=O)cc1 (configuration not stated) -13%
Cc1ccc2[nH]c(=O)c(C3=NN(C(=O)CCC(=O)O)C(c4cccs4)C3)c(-c3ccccc3)c2c1 (configuration not stated) 2.41%
COC(=O)C(CC(=O)c1ccc(Cl)cc1)c1ccc(C(C)C)cc1 (configuration not stated) 10.5%
CC(C)NC(=O)N(Cc1ccccc1)Cc1cccs1 -1.49%
O=C(CCCl)N(Cc1nc2ccccc2c(=O)[nH]1)Cc1cccs1 -7.06%
CN(CC(=O)Nc1cccc(F)c1)C(=O)c1ccccc1OCCOc1ccccc1 2.96%
C=CCNC(=O)c1ccc(-c2ccc([N+](=O)[O-])cc2)o1 16.1%
CC(=O)Nc1ccc(NC(=O)c2ccc(-c3ccc([N+](=O)[O-])cc3)o2)cc1 -7.43%
O=C(NNC(=O)c1ccccc1C(=O)O)c1cc2ccccc2o1 19%
O=C(NNC(=O)c1cc2ccccc2o1)c1ccc(F)cc1 -2.65%
CC1CCN(c2ccccc2NC(=S)NC(=O)C(C)(C)C)CC1 -4.59%
COc1ccc2c(CC(=O)NNC(=O)c3cccs3)coc2c1 5.01%
CCCC(C(=O)NC(C)(C)C)N(Cc1ccccc1)C(=O)c1snc(C(N)=O)c1N (configuration not stated) 3.36%
Cc1nn(Cc2ccc(Cl)cc2Cl)c(C)c1NC(=O)c1nn(C)cc1Cl -2.6%
O=C(CCc1ccccc1)Nc1ccc(NS(=O)(=O)c2ccccc2)cc1 0.68%
Cc1c[n+]([O-])cc(C)c1[N+](=O)[O-] -3.91%
O=C(CCN1CCN(CCO)CC1)Nc1ccc(OCc2ccccc2)cc1 -0.21%
CC1(C)CC(=O)C2=C(C1)NCN(Cc1ccccc1)C2 0.39%
c1cc2c(cc1CN1CCOCC1)OCO2 11.3%
O=C(OCC(=O)N1CCCC1)c1c2c(nc3ccccc13)CCCCC2 -4.27%
C[C@@H]1ON(C)[C@H]2C[C@H]3c4[nH]c5ccccc5c4CCN3C[C@@H]12 -1.4%
NNC(=O)C1C(O)CCC2CN3CCc4c([nH]c5ccccc45)C3CC21 (configuration not stated) -9.7%
Cc1ccnc(NS(=O)(=O)c2cc([N+](=O)[O-])ccc2C)c1 -2.19%
COc1ccc(/C=C2\N=C(c3ccccc3Cl)NC2=O)cc1 3.99%
O=c1/c(=C/c2ccco2)sc2n1CN(c1cccc(Br)c1)CN=2 32.9%
Cc1ccc(C2=N/C(=C\c3ccc(F)cc3)C(=O)N2)cc1 -3.34%
Brc1cccc(-c2nnco2)c1 -2.5%
O=C(CCc1nc2ccccc2c(=O)[nH]1)OCc1ccc(-c2ccccc2)cc1 -13.5%
CCc1ccc2c(c1)C(=O)CCC2 -0.54%
O=C(CN1CCCCC1)NCCNC(=O)CN1CCCCC1 -5.6%
Cc1ccc2c(c1)c1c3n2CCN(C(=O)C2CC2)C3CCC1 (configuration not stated) 14.1%
Cc1ccc2c(c1)c1c3n2CCN(C(=O)CN2CCN(C)CC2)C3CCC1 (configuration not stated) -1.2%
COC(=O)c1ccc2c(c1)SC1=C(CCCC1=O)N2 20.1%
CNCc1ccccc1OCc1ccc(F)cc1 -4.9%
CCC(C)[C@@H](C(=O)Nc1ccc(OC)c(OC)c1)N1Cc2ccccc2C1=O (some centres not stated) 3.88%
CC(C(=O)Nc1ccc2c(c1)OCCO2)N1Cc2ccccc2C1=O (configuration not stated) 7.84%
N#CC(C(N)=O)=C1CCC2(CC1)OCCCCO2 3.27%
N#C/C(C(N)=O)=C1/CCc2ccccc2N1 -2.65%
Cc1noc(C)c1S(=O)(=O)Nc1ccc2c(c1)C(=O)N([C@@H](C)CO)C[C@@H](C)[C@@H](CN(C)CC1CCCCC1)OCCCC[C@@H](C)O2 2.32%
C[C@@H]1CCCCO[C@H](CN(C)Cc2ccc(C(F)(F)F)cc2)[C@@H](C)CN([C@H](C)CO)C(=O)c2cc(NS(=O)(=O)c3cn(C)cn3)ccc2O1 -0.57%
CCOC(=O)c1c(C)nc(C)c(C(=O)OCC)c1-c1cccc(N)c1 -1.65%
CC(C)n1c(SCC(=O)Nc2nc3ccccc3s2)nc2c1c(=O)n(C)c(=O)n2C 10.6%
NS(=O)(=O)c1cc(Br)c2c(c1)S(=O)(=O)NCN2 -0.53%
CCOC(=O)N1CCC(N(CCN(C)C)C(=S)Nc2cccc(Cl)c2C)CC1 -1.98%
Cc1ccc(N2NC(=O)/C(=C/c3ccc(-c4ccc(Cl)c(C(=O)O)c4)o3)C2=O)cc1 0.99%
O=C1NN(c2ccccc2)C(=O)/C1=C/c1ccc(-c2ccc(Cl)c(C(=O)O)c2)o1 -2.97%
CCOc1ccc2[nH]c(=O)c(CN(CCO)C(=O)c3ccc(OC)c(OC)c3)cc2c1 -0.38%
CCN(C(=O)COC(=O)c1cnc(C)cn1)c1c(N)n(Cc2ccccc2)c(=O)[nH]c1=O 2.12%
COc1c(O)cc2oc(-c3ccc(O)cc3)cc(=O)c2c1O 19.4%
O=c1cc(-c2ccc(O)c(O)c2)oc2cc(O)cc(O)c12 15.6%
O=c1cc(-c2ccc(O)c(O)c2)oc2ccc3ccccc3c12 10.7%
O=c1cc(-c2ccc(O)cc2)oc2cc(O[C@@H]3O[C@H](CO)[C@@H](O)[C@H](O)[C@H]3O[C@@H]3OC[C@](O)(CO)[C@H]3O)cc(O)c12 6.15%
COc1ccc(CNC(=O)CCC(=O)N2CCN(S(=O)(=O)c3cc([N+](=O)[O-])ccc3C)CC2)cc1 -6.42%
CN(C)c1ncc(/C=C2/C(=O)NC(=S)N(C3CCCCC3)C2=O)cn1 1.75%
CCOc1ccc(CCNS(=O)(=O)c2ccc3c(c2)oc(=O)n3C)cc1OCC 13.6%
c1ccc(CN2CCc3[nH]c4ccccc4c3C2)cc1 -5.69%
CC(C)CC(=O)N1CCN(C(=O)c2cccc(F)c2)CC1 -7.36%
COc1ccc(OCC(O)CN(C)C(=O)/C=C/c2cccc([N+](=O)[O-])c2)cc1 (configuration not stated) -4.1%
COc1ccc(/C=C/c2nc3sc4c(c3c(=O)o2)CCC4)cc1 -1.87%
O=c1oc(/C=C/c2ccccc2)nc2sc3c(c12)CCC3 70.5%
CCc1ccccc1OCC(=O)OCC(=O)N1CC(=O)Nc2ccccc21 -5.84%
CS(=O)(=O)N(CC(=O)NCc1ccc2c(c1)OCO2)C1CCCCC1 -13.6%
Oc1cccc(/C=N/N2CCCCC2)c1O -5.32%
Oc1ccccc1C=NN1CCCCCC1 -3.73%
O=C1c2ccccc2C(=O)N1/N=C/c1ccc(O)c(O)c1 29.1%
CCN(CC)c1ccc(/C=N/N2CCOCC2)c(O)c1 -1.22%
CCN(CC)c1ccc(/C=N/N2C(=O)c3ccccc3C2=O)c(O)c1 19.7%
COc1cccc(/C=N/N2CCOCC2)c1O 2.44%
CCC(=O)C1CCCN(C(=O)CCc2nnc(C3(c4ccc(Cl)cc4)CCC3)o2)C1 (configuration not stated) 8.39%
CCC(C)(C(=O)NC1CCCC1)N(C(=O)c1ccccn1)c1ccc(C)cc1 (configuration not stated) 5.82%
CC(=O)Nc1cccc(C(=O)OCC(=O)NNC(=O)c2cccs2)c1 -1.93%
Cc1ccc(C2(C)NC(=O)N(CC(=O)Nc3nc(-c4ccccn4)cs3)C2=O)cc1 (configuration not stated) 0.48%
COc1ccccc1OCC(=O)NCC(C)NC(=O)COc1ccccc1OC (configuration not stated) 5.26%
COc1ccc(-c2cn(-c3ccc(C)cc3)c(=O)n2CC(=O)Nc2cccc(F)c2)cc1 7.83%
CCOc1cccc2sc(N(CCCN(C)C)C(=O)Cc3ccccc3)nc12 3.08%
CCc1c(C)sc(NC(=O)OC)c1C(=O)N1CCOCC1 -5.04%
CCc1c(C)sc(NC(=O)OC)c1C(N)=O -10.3%
OC(COCc1ccccc1)CN1CCCC1 (configuration not stated) 1.73%
COc1ccc2oc(C(=O)c3ccccc3)c(NC(=O)CN3CCN(C)CC3)c2c1 1.78% and 5.75%

Source: PubChem BioAssay AID1117319 (Southern Research Institute, 2015)
